Data taken from article PMC12136788.
Over roughly 5,800 sequences, “enrichment r” has its median near 0.68; the highest 2% begin near 11. The list is a sample of the results.

T1: UNK ZnF1-6 (called full-length) (human, UniProt Q9C0B0 30-357)
T1 sequence: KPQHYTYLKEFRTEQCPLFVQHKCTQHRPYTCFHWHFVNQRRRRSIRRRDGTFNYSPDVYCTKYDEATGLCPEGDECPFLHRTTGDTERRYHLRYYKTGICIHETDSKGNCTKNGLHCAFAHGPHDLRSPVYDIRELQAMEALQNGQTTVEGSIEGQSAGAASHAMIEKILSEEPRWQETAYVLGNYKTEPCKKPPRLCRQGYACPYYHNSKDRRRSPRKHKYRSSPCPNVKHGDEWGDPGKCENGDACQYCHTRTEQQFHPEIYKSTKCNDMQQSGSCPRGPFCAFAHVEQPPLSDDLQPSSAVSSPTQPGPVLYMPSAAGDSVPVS

B1: chr15:52550718:52550819:-|3pUTR|ENSG00000128989|msi1|total|mutant (ssRNA)
RNA: GGGAGUUCUACAGUCCGACGAUCUUUAUAUAAACUUUUUAAAUGCCGAAACUUUUUACUUCCACACUCAGUUUUGGAGACCCCCGAAUAAAAGGCUUCAAUACUCUGCAUUCCAUGCCCUCUGCCACCUGCUUUUUUUUCCCCCAACAGAGGAUUGAGCAUCA
B2: ENSG00000066084:stop:overlap|stop_codon|ENSG00000066084|stop_codon|NA|stop_codon (ssRNA)
RNA: GGGAGUUCUACAGUCCGACGAUCACUGGCAGCCACACAUCUCACCUGCUGGGACAGAACCGGCAUACAUUGAGGGGAAACAAUAGUAAAUGUCUUAGACUUUAAGAAGGAUGCUGGGCUGUGGCACGGCAUGUUUGCGAAUGUCAACAGAGGAUUGAGCAUCA
B3: chrX:150470157:150470258:+|CDS|ENSG00000013619|unk|FALSE|unique (ssRNA)
RNA: GGGAGUUCUACAGUCCGACGAUCUCCAAAUGAGCUAGAUCUUGAGAAGAUACUGGGGACGAAGCCAGAAGAGCCACUGGUUUUAGAUCAUCCCCAGGCAACCCUAAGCACAACUCCCAAGCCUUCGGUUCAGAUGUCACACUUCAACAGAGGAUUGAGCAUCA
B4: chr8:102207567:102207681:-|3pUTR|ENSG00000048392|unk|total|mutant (ssRNA)
RNA: GGGAGUUCUACAGUCCGACGAUCUAUUAAUUGCAAUGAUGUUGUAAUAAAAUACUCUCAUUUCCUUAAAAUAAUUGUGAUUCCCGGUCCCCGGAUCCCGAAUCCGAUCUUUGUAUUUUUAAUGCUCCGGGGAAGAAUAUAAGUCAACAGAGGAUUGAGCAUCA
B5: ENSG00000142634:stop:overlap|stop_codon|ENSG00000142634|stop_codon|NA|stop_codon (ssRNA)
RNA: GGGAGUUCUACAGUCCGACGAUCAGGCGGAGGAGAUGAAGCAGCGGAAAGCGGCCUUCAAGGAGCUGCAGUCCACCUUUAAGUAGCGGGGGCUGCAGCCGACCGCCCUGCUCCGGCCCCAGUGUGGUGGGCGAGGGUGGCGCACAACAGAGGAUUGAGCAUCA
B6: ENSG00000100154:stop:overlap|stop_codon|ENSG00000100154|stop_codon|NA|stop_codon (ssRNA)
RNA: GGGAGUUCUACAGUCCGACGAUCAGCCAGUGAAGGCAGGUGACACUUACCUCCACCAGGUGAUGCAGGCUGUGGUGAUAAACUAGAGUGUGAAGAGCUCAGAGUGCAGCCUCUGGCCUUGCCACUCACAAGCUGUAGGACACUCAACAGAGGAUUGAGCAUCA
B7: chr18:33333173:33333394:-|CDS|ENSG00000166960|control|control|control (ssRNA)
RNA: GGGAGUUCUACAGUCCGACGAUCACAUUUUGAAAAACAAAAGACAGAGUUAGAAGAAGCAAAUGCAAAGAUUCAAGCAGACAUAGACUACAUGAAUGAACAUGGCCCUCUACUGGACUCUAAGCAGAAUCAGGAACUUCAAGACAACAGAGGAUUGAGCAUCA
B8: chr3:142163631:142163732:-|3pUTR|ENSG00000175066|unk|total|mutant (ssRNA)
RNA: GGGAGUUCUACAGUCCGACGAUCCCCAAAGUGCUGGGAUUGCAGCCGUGAACCACUGCACCCAGCCAAUGGGUGUAAUUUCACCGGAAAUAAUUCUUUUUGUCAGAAUGUACUGAAUUGUAAUAUUAAUACCUGAAAAUUUGUCAACAGAGGAUUGAGCAUCA
B9: ENSG00000101596:stop:overlap|stop_codon|ENSG00000101596|stop_codon|NA|stop_codon (ssRNA)
RNA: GGGAGUUCUACAGUCCGACGAUCUUAGUUGUAAUAAAAUAAAAGAUAAUGACAAAGAAGAUGGCUGCUUCUAUUUCAGGUUAUAGUUGAAGUCCUGCCUAAUCAACCUGUGAAGUUAGUACCUAAAAUUAAACCACCUACACCCAACAGAGGAUUGAGCAUCA
B10: chr20:18487131:18487232:-|3pUTR|ENSG00000089050|msi1|FALSE|unique (ssRNA)
RNA: GGGAGUUCUACAGUCCGACGAUCAAAUAUAGUAACCAGUAACCACAGCUAGCUGUAAAAUUGAAAAUUCAGUUCAGUCAAACUAGCCAUAUUUCAAGUGCUCAACAGCCACUGGUGGCUAUUGGUUACCUUACUGACCAGCCACAACAGAGGAUUGAGCAUCA
B11: chr9:34635388:34635489:-|3pUTR|ENSG00000147955|msi1|total|mutant (ssRNA)
RNA: GGGAGUUCUACAGUCCGACGAUCGGGAUAUCCAUGCUUAUGUAUCCAAACACAGAGACCCAUGGGAACAAAUGAGACACAUACCGAUACUGAGACCUGUGUGUACAGCCGGACCAUGCACUCACACCCAUCUGGAGAGGGAGCCAACAGAGGAUUGAGCAUCA
B12: chr1:16124655:16124788:-|3pUTR|ENSG00000142627|msi1|total|mutant (ssRNA)
RNA: GGGAGUUCUACAGUCCGACGAUCAGACUGUGAACUUGACUGGGUGAGACCCAAAGCGGUCCCUGUCCCUCCCGUGCCUUCUUCCGACCCUCGGGCCCCAUCCUCAUCCCUGACUGGCCAAACCCUUGCUUUCCUGGGCCUUUGCAACAGAGGAUUGAGCAUCA
B13: ENSG00000070961:be:win_2401|CDS|ENSG00000070961|bound_else_gene|NA|bound_elsewhere_windowed (ssRNA)
RNA: GGGAGUUCUACAGUCCGACGAUCGAUGGCCCAGCACUAAAGAAAGCAGAUGUUGGAUUUGCAAUGGGUAUUGCUGGAACUGAUGUAGCUAAAGAAGCAUCCGAUAUUAUUCUCACAGAUGACAACUUUACAAGCAUUGUUAAACAACAGAGGAUUGAGCAUCA
B14: chr1:6592219:6592320:-|3pUTR|ENSG00000162413|unk|total|mutant (ssRNA)
RNA: GGGAGUUCUACAGUCCGACGAUCCCCAAAGCCGCCUUGGCUUGAGUUUUUGUCCUUGCCUCCUUUUCCGAGAAGAGGGCAUUCCGACUGCAUUUUCCUGGUUAAAGAAGGUUAAAGCAAAUGUUUAUUGCCUUUUCCCGUGAACAACAGAGGAUUGAGCAUCA

Biological target: T1, UNK ZnF1-6 (called full-length)
Assay: nsRBNS (natural sequence RNA bind-n-seq); RBNS binding buffer (assumed for nsRBNS): 25 mM Tris pH 7.5, 150 mM KCl, 3 mM MgCl2, 0.01% Triton X-100, 500 ug/ml BSA, 20 U/ml SUPERase-In, 4 C; UNK is unkempt and MSI1 is Musashi-1; names of the RNAs are library labels; protein concentration not given here; high values mean tight binding

Row | Binder | binding signal [enrichment R]
1 | B1 | 1.03
2 | B2 | 1.59
3 | B3 | 0.539
4 | B4 | 0.334
5 | B5 | 1.43
6 | B6 | 0.552
7 | B7 | 0.467
8 | B8 | 0.381
9 | B9 | 1.46
10 | B10 | 0.375
11 | B11 | 0.886
12 | B12 | 1.06
13 | B13 | 0.531
14 | B14 | 0.414
